The supplement of paper PMC9694430

Legend:
Test in all cases: thermal shift delta Tm vs DMSO control; higher = stronger stabilization (binding)
Details in all cases: 12.5 µM; protein concentration 2 µM
[1] = tested on: LOC_OS02G45750-cb003
In short: (§1)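 Thermal shift values come from differential scanning fluorimetry on purified rice kinase domains made in E. coli, with melting temperatures obtained from Boltzmann fits. Samples of 19.5 μl held 2 μM kinase, 100 mM potassium phosphate pH 7.5, 150 mM NaCl, 10% glycerol, 5 × SYPRO Orange and compound in DMSO, and were heated from 25°C to 95°C at 0.05°C/s. Each shift is a triplicate mean relative to the DMSO-only protein sample.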

[2] = tested on: LOC_OS02G54510-cb004
In short: as §1

[3] = tested on: LOC_OS03G04050-cb001
In short: as §1

[4] = tested on: LOC_OS03G12390-cb001
In short: as §1

[5] = tested on: LOC_OS03G27990-cb004
In short: as §1

[6] = tested on: LOC_OS03G50450-cb001
In short: as §1

[7] = tested on: LOC_OS03G50810-cb003
In short: as §1

[8] = tested on: LOC_OS04G35114-cb001
In short: as §1

[9] = tested on: T1, LOC_OS04G38480-cb003
T1 sequence (whole entry): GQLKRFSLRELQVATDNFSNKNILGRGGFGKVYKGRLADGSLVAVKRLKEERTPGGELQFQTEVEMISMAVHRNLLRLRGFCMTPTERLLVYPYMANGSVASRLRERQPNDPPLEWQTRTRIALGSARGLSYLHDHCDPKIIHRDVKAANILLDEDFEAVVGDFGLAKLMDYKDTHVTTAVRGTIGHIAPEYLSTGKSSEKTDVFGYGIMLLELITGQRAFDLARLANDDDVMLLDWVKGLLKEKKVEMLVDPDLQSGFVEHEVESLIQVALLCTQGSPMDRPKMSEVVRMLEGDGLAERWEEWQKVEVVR
In short: as §1

[10] = tested on: T2, LOC_OS04G41100-cb001
T2 sequence (whole entry): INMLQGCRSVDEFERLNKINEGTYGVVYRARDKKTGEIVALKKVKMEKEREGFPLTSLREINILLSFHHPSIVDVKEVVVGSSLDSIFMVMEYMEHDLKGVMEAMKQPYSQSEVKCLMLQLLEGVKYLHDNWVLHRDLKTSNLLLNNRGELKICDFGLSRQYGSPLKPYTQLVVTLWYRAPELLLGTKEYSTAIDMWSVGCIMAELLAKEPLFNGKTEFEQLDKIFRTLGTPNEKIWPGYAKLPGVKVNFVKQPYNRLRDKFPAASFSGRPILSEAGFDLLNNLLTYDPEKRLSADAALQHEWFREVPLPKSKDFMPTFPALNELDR
In short: as §1

[11] = tested on: LOC_OS04G57630-cb004
In short: as §1

[12] = tested on: LOC_OS05G07850-cb002
In short: as §1

[13] = tested on: LOC_OS05G16824-cb004
In short: as §1

[14] = tested on: LOC_OS05G28520-cb001
In short: as §1

[15] = tested on: LOC_OS05G30820-cb001
In short: as §1

[16] = tested on: LOC_OS05G43570-cb004
In short: as §1

[17] = tested on: LOC_OS06G16330-cb003
In short: as §1

[18] = tested on: T3, LOC_OS06G22820-cb001
T3 sequence (whole entry): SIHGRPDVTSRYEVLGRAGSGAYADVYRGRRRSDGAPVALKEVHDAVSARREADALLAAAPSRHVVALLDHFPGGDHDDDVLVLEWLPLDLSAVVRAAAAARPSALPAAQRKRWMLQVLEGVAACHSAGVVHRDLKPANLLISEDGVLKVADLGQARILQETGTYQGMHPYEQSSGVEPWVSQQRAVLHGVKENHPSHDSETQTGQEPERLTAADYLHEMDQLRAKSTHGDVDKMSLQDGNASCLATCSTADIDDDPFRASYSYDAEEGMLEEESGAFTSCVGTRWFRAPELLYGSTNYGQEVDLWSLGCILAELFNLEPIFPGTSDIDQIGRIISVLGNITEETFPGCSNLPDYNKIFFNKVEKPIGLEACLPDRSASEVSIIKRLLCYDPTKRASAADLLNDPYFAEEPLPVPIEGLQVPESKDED
In short: as §1

[19] = tested on: LOC_OS07G06570-cb004
In short: as §1

[20] = tested on: LOC_OS07G07230-cb001
In short: as §1
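Note: purified Escherichia coli-expressed rice kinase domain construct.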

Sequence of LOC_OS06G16330-cb003 (as listed by the source): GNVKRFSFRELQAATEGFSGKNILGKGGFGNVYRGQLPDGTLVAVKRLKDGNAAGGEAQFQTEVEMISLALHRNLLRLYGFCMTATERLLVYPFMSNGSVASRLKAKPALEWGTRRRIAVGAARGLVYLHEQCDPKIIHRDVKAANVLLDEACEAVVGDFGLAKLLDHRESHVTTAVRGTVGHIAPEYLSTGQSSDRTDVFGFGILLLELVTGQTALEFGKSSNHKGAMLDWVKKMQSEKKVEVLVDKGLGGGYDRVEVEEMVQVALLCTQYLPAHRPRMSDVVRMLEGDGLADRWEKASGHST

CNC(=O)c1ccc(Nc2ncc(C(F)(F)F)c(NCc3nccnc3N(C)S(C)(=O)=O)n2)cc1
thermal shift delta Tm [1]: 9.52 °C | thermal shift delta Tm [2]: 1.99 °C | thermal shift delta Tm [3]: 0.04 °C | thermal shift delta Tm [4]: 5.45 °C | thermal shift delta Tm [5]: 3.54 °C | thermal shift delta Tm [6]: 2.16 °C | thermal shift delta Tm [7]: 4.32 °C | thermal shift delta Tm [8]: 5.66 °C | thermal shift delta Tm [9]: 2.85 °C | thermal shift delta Tm [10]: 1.45 °C | thermal shift delta Tm [11]: 2.75 °C | thermal shift delta Tm [12]: 10.8 °C | thermal shift delta Tm [13]: 9.21 °C | thermal shift delta Tm [14]: 6.38 °C | thermal shift delta Tm [15]: 4.15 °C | thermal shift delta Tm [16]: 0.69 °C | thermal shift delta Tm [17]: 5.49 °C | thermal shift delta Tm [18]: 0.27 °C | thermal shift delta Tm [19]: 0.66 °C | thermal shift delta Tm [20]: 0.51 °C

OCCn1cc(-c2cnc3nnn(Cc4ccc5ncccc5c4)c3n2)cn1
thermal shift delta Tm [1]: 0.63 °C | thermal shift delta Tm [2]: 0.54 °C | thermal shift delta Tm [3]: 0.84 °C | thermal shift delta Tm [4]: -0.07 °C | thermal shift delta Tm [5]: 0.33 °C | thermal shift delta Tm [6]: 0.8 °C | thermal shift delta Tm [7]: 0.22 °C | thermal shift delta Tm [8]: 0.87 °C | thermal shift delta Tm [9]: -0.51 °C | thermal shift delta Tm [10]: 0.57 °C | thermal shift delta Tm [11]: -0.21 °C | thermal shift delta Tm [12]: 0.33 °C | thermal shift delta Tm [13]: -2.44 °C | thermal shift delta Tm [14]: 0.66 °C | thermal shift delta Tm [15]: 0.46 °C | thermal shift delta Tm [16]: 0.28 °C | thermal shift delta Tm [17]: -0.29 °C | thermal shift delta Tm [18]: 0.46 °C | thermal shift delta Tm [19]: 0.2 °C | thermal shift delta Tm [20]: 0.97 °C

C=CC(=O)N1CCN(CCCn2c(=O)c(-c3c(Cl)c(OC)cc(OC)c3Cl)cc3cnc(NC)nc32)CC1
thermal shift delta Tm [1]: 1.93 °C | thermal shift delta Tm [2]: 0.21 °C | thermal shift delta Tm [3]: 0.58 °C | thermal shift delta Tm [4]: -0.09 °C | thermal shift delta Tm [5]: 0.48 °C | thermal shift delta Tm [6]: 0.92 °C | thermal shift delta Tm [7]: 0.26 °C | thermal shift delta Tm [8]: -0.04 °C | thermal shift delta Tm [9]: 0.5 °C | thermal shift delta Tm [10]: 0.38 °C | thermal shift delta Tm [11]: 0.34 °C | thermal shift delta Tm [12]: 0.01 °C | thermal shift delta Tm [13]: 3.63 °C | thermal shift delta Tm [14]: -0.19 °C | thermal shift delta Tm [15]: 0.06 °C | thermal shift delta Tm [16]: 0.18 °C | thermal shift delta Tm [17]: -0.29 °C | thermal shift delta Tm [18]: 0.15 °C | thermal shift delta Tm [19]: 0.73 °C | thermal shift delta Tm [20]: 1.75 °C
